PAFAH1B3 FP inh = blocks human PAF acetylhydrolase 1B catalytic subunit 3. Q15102. recombinant PAFAH1B3, FP-rhodamine probe, fluorescence polarization. inhibition, % at 3.39 µM. hit rate 0.28% among 340,000. AID 492972;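 active = inhibition above the screen-wide average of all tested compounds plus 3 SD, cut at about 25% in these data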;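 also: 0% = enzyme with DMSO only and 100% = wells lacking PAFAH1B3 protein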
Target sequence (Q15102 whole entry, looked up): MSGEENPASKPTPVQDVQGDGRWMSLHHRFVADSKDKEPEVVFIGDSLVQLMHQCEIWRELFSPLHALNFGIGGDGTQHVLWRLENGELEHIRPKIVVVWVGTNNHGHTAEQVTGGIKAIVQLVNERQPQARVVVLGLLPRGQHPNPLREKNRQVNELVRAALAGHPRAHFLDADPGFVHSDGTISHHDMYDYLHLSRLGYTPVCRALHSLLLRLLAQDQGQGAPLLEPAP
PME-1 primary = PME-1 (human) inhibition | recombinant PME-1, FP-Rh probe fluorescence polarization | inhibition, % at 5.9 µM | hit rate 0.53% among 320,000 | AID 2130;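 active = inhibition above the campaign mean of all compounds plus 3 SD, cut at about 26% in these data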;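 also: competitive labeling of PME-1 active site by serine hydrolase directed probe; 0% = PME-1 with DMSO and 100% = wells lacking PME-1 enzyme; inhibitors block probe labeling so polarization falls and inhibition rises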
pPAFAH FP inh = inhibitors of human plasma PAF acetylhydrolase (pPAFAH); Q13093; recombinant pPAFAH, FP-rhodamine probe fluorescence polarization; inhibition, % at 3.39 µM; hit rate 1.5% among 330,000; AID 463082;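 active = inhibition above the mean inhibition across the screen plus 3 SD, cut at about 25% in these data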;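 also: inhibitors block binding of the rhodamine activity-based probe so polarization drops; 0% = enzyme with DMSO and 100% = wells lacking pPAFAH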
PAFAH1B2 FP inh = PAFAH1B2 (human) inhibition. hit rate 1.2% among 340,000. P68402. recombinant PAFAH1B2, FP-rhodamine activity probe, fluorescence polarization. inhibition, % at 3.39 µM. AID 492953;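 active = inhibition above the mean of all tested compounds plus 3 SD, cut at about 24% in these data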;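 also: 0% = enzyme with DMSO and 100% = wells lacking PAFAH1B2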
Target sequence (P68402 whole entry, looked up): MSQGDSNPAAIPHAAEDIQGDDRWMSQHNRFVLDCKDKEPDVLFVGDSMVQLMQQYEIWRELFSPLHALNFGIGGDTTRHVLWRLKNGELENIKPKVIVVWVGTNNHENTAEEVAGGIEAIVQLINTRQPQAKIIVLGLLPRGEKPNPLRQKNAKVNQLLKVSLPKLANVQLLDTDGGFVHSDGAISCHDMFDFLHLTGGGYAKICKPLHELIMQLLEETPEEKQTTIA
PAFAH2 FP inh = PAFAH2 (human) inhibition | Q99487 | recombinant PAFAH2, FP-rhodamine activity probe, fluorescence polarization | inhibition, % at 3.39 µM | hit rate 0.99% among 340,000 | AID 492956;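 active = inhibition above the mean over all tested compounds plus 3 SD, cut at about 30% in these data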;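 also: inhibitors block probe labeling of enzyme so polarization drops; 0% = enzyme with DMSO and 100% = wells lacking PAFAH2 protein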
Fam108B counter = counter-screen for RBBP9 inhibitors: inhibitors of mouse Fam108B; recombinant Fam108B, FP-Rh probe fluorescence polarization; inhibition, % at 9.51 µM; hit rate 0.33% among 300,000;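 active = inhibition above the screen mean inhibition plus 3 SD, computed separately per campaign, cut at about 18% in these data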;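 also: inhibitors lower polarization as less probe binds the enzyme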
PAFAH2 FP conf = confirmation of human PAFAH2 inhibitors. hit rate 65% among 2,300. inhibition, % at 3.39 µM. recombinant PAFAH2, FP-rhodamine activity probe, fluorescence polarization. AID 493030. shares compounds with PAFAH2 FP inh;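 active = mean inhibition over three repeats above a set limit taken from the earlier primary screen, cut at about 30% in these data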;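 also: inhibitor blocks binding of rhodamine activity probe so polarization falls; 0% = enzyme with DMSO and 100% = wells lacking PAFAH2 protein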
Numbers without * were called inactive. Most compounds without a hit are left out; they make up all but 2.8% or so of the library.

CSc1ccccc1NC(=O)COC(=O)c1ccc(O)cc1 was read as PAFAH1B3 FP inh 9, PME-1 primary -3, pPAFAH FP inh 16, PAFAH1B2 FP inh 2, PAFAH2 FP inh 54*, Fam108B counter 0 and PAFAH2 FP conf 38*.
Screening O=C(Cc1cccc2ccccc12)Nc1ccc(Br)cc1C(=O)O returned PAFAH1B3 FP inh 18, PME-1 primary -8, pPAFAH FP inh -7, PAFAH1B2 FP inh 7, PAFAH2 FP inh 36*, Fam108B counter -3 and PAFAH2 FP conf 25.
Cc1cc(O)c(/C=N/OCc2ccc(Cl)cc2Cl)c(=O)o1 was read as PAFAH1B3 FP inh -1, PME-1 primary -2, pPAFAH FP inh 2, PAFAH1B2 FP inh 17, PAFAH2 FP inh 85*, Fam108B counter -1 and PAFAH2 FP conf 77*.
For CN(C)c1ccc(C(=O)OCC(=O)Nc2ccc(N3CCOCC3)cc2)cc1 the results were PAFAH1B3 FP inh 10, PME-1 primary 1, pPAFAH FP inh 4, PAFAH1B2 FP inh 2, PAFAH2 FP inh 49*, Fam108B counter 8 and PAFAH2 FP conf 35*.
O=C(COC(=O)c1cc(=O)[nH]c2ccccc12)NC(=O)c1ccccc1 was read as PAFAH1B3 FP inh -20, PME-1 primary -7, pPAFAH FP inh -6, PAFAH1B2 FP inh -13, PAFAH2 FP inh -20 and Fam108B counter -2.
`C=CCOc1ccc(/C=C/C(=O)OCC(=O)NC2CCCCCCC2)cc1` gave PAFAH1B3 FP inh 6, PME-1 primary 2, pPAFAH FP inh -3, PAFAH1B2 FP inh 2, PAFAH2 FP inh 67*, Fam108B counter 3 and PAFAH2 FP conf 72*.
`C/C(=N\Nc1cc(C)nc(-c2ccccc2O)n1)c1ccccc1` gave PAFAH1B3 FP inh 1, PME-1 primary -5, pPAFAH FP inh -5, PAFAH1B2 FP inh 3, PAFAH2 FP inh -6 and Fam108B counter -4.
For CCn1cc(/C=N\NC(=O)c2ccccc2Cl)cn1 the results were PAFAH1B3 FP inh 8, PME-1 primary 1, pPAFAH FP inh 3, PAFAH1B2 FP inh -1, PAFAH2 FP inh -1 and Fam108B counter -1.
CCC1CCCCN1C(=O)COc1ccc(S(=O)(=O)N2CCOCC2)cc1Cl (configuration not stated) was read as PAFAH1B3 FP inh -2, PME-1 primary 0, pPAFAH FP inh 4, PAFAH1B2 FP inh -3 and PAFAH2 FP inh 4.
O=C(c1ccc(-c2cccc(C(F)(F)F)c2)o1)N1CCCC(C(F)(F)F)C1 (configuration not stated) was read as PAFAH1B3 FP inh -4, PME-1 primary 1, pPAFAH FP inh 8, PAFAH1B2 FP inh 1, PAFAH2 FP inh 33*, Fam108B counter 1 and PAFAH2 FP conf 5.
For N/C(=N\OC(=O)c1ccc2c(c1)OCO2)c1cccc(Br)c1 the results were PAFAH1B3 FP inh 2, PME-1 primary 5, pPAFAH FP inh 0, PAFAH1B2 FP inh -1, PAFAH2 FP inh 55*, Fam108B counter 3 and PAFAH2 FP conf 49*.
Screening Cc1cc(C)cc(NC(=O)COC(=O)CC2CCCC2)c1 returned PAFAH1B3 FP inh 4, PME-1 primary 2, pPAFAH FP inh 24, PAFAH1B2 FP inh 4, PAFAH2 FP inh 80* and PAFAH2 FP conf 66*.
For O=C(Cc1cccc(NC(=O)C2CCN(S(=O)(=O)c3cccc([N+](=O)[O-])c3)CC2)c1)Nc1cccc(C(=O)N2CCCCC2)c1 the results were PAFAH1B3 FP inh -12, PAFAH1B2 FP inh -3 and PAFAH2 FP inh -1.
For COc1ccc(/C=C2\SC(=S)N(NS(=O)(=O)c3ccc(C)cc3)C2=O)c(OC)c1 the results were PAFAH1B3 FP inh 18, PME-1 primary -10, pPAFAH FP inh 19, PAFAH1B2 FP inh 8, PAFAH2 FP inh 9 and Fam108B counter 0.
`CN(C)S(=O)(=O)c1cccc(NC(=O)COC(=O)c2ccc3c(c2)OCO3)c1` gave PAFAH1B3 FP inh -1, PME-1 primary 1, pPAFAH FP inh 7, PAFAH1B2 FP inh 6, PAFAH2 FP inh 55*, Fam108B counter -1 and PAFAH2 FP conf 57*.
Screening CC(C)COc1ccc(C(=O)OCC(=O)N(C)CC(=O)Nc2ccc(F)cc2)cc1 returned PAFAH1B3 FP inh 4, PME-1 primary 5, pPAFAH FP inh -1, PAFAH1B2 FP inh 8, PAFAH2 FP inh -4 and Fam108B counter -1.

Compound activity deposited in PubChem by The Scripps Research Institute Molecular Screening Center.
